Data on 108 compounds can be found in PubChem BioAssay AID588511 (Johns Hopkins Ion Channel Center, 2011).

Screen size: about 310,000 compounds; about 3,600 (1.2%) were called active.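 How the source made its calls: active means ratio plate-corrected score three or more library SD toward inhibition, starting fluorescence score within five deviations; inactive means the rest.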 Only a selection was taken, and actives are over-represented in it overall.

In this experiment the target is Anoctamin-1 (Mus musculus) (UniProt Q8BHY3). The experiment in a line: TMEM16A chloride channel inhibitors, primary screen, cell-based, HTS (AID 588511).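 On normalized B-score (activity score, 25-100; higher = stronger inhibition): score derived from kinetic fluorescence span divided by baseline fluorescence per well.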 The conditions noted are these: HEK293 TMEM16A/YFP iodide influx fluorescence, ionomycin; at 10 µM.
Sequence of Anoctamin-1 (Mus musculus) (Q8BHY3 whole entry, looked up): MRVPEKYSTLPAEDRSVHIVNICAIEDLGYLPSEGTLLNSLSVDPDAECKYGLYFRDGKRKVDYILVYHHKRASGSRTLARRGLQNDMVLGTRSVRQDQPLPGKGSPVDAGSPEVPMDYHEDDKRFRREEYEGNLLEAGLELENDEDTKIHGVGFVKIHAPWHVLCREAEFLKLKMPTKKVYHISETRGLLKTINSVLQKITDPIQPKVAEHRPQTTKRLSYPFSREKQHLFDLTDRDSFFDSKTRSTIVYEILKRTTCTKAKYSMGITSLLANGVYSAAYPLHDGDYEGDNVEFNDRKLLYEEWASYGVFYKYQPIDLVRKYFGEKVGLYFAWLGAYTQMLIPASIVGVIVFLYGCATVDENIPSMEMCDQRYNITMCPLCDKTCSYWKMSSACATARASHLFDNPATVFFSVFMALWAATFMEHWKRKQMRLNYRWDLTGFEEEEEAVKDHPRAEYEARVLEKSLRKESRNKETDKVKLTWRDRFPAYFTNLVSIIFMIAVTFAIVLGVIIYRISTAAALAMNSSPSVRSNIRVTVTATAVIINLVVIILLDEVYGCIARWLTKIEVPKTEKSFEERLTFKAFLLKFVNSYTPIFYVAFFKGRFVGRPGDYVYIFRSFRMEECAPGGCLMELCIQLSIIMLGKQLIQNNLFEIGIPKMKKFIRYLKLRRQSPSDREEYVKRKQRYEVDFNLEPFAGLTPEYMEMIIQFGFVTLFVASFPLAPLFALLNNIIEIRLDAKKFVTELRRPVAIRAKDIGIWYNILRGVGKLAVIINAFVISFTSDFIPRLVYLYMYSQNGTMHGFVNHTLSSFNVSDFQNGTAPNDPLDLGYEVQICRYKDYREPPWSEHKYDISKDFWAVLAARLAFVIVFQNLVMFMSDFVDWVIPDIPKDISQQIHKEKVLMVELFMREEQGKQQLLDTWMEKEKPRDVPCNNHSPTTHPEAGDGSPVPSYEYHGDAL
On to `COc1ccc(-c2nnc(SCC(=O)c3ccc4c(c3)OCCO4)o2)cc1`, for which the normalized B-score (activity score, 25-100; higher = stronger inhibition) entry is “inactive”.
As for `CCOC(=O)[C@H]1[C@H]2COc3ccc(Cl)cc3[C@@H]2N2C(=O)c3cc(C)ccc3NC(=O)[C@@]12C`, the entry is “inactive”; as for `Cc1ccc(NC(=O)CN(C)CC(=O)Nc2cccc(F)c2)cc1[N+](=O)[O-]`, 100 (active).
Regarding `O=C(Nc1ccccc1N1CCN(C(=O)c2ccccc2)CC1)c1ccco1`, the normalized B-score (activity score, 25-100; higher = stronger inhibition) entry was “inactive”.
As for `Cc1c(C(=O)NC(=S)NCc2cccnc2)oc2ccccc12`, the entry is “inactive”; as for `O=c1c(-c2ccc3c(c2)OCCO3)c(C(F)(F)F)oc2cc(O)cc(O)c12`, “inactive”.
As for `O=C(Cc1c(F)cccc1Cl)Nc1ncc([N+](=O)[O-])s1`, the figure is 100 (active); as for `O=C(N/N=C/c1cccc(OCc2ccccc2)c1)c1ccc(Br)o1`, “inactive”.
As for `COc1cc(C)c(C(C)C)cc1S(=O)(=O)n1ccnc1`, the entry is “inactive”; as for `COC(C(=O)Nc1ccc(C(C)=O)cc1)c1ccccc1` (stereo not drawn), “inactive”.
For `CC(=O)N1c2ccc(S(=O)(=O)N3CCCC(C(=O)Nc4cccc(Cl)c4)C3)cc2CC1C` (stereo not drawn), the normalized B-score (activity score, 25-100; higher = stronger inhibition) entry was “inactive”.
To `CCC(CC)C(=O)Nc1c2c(nn1-c1ccc(C)cc1)CS(=O)(=O)C2` belongs “inactive”.
To `Cc1cc(C)n(CC(=O)Nc2ccc([N+](=O)[O-])cc2)n1` belongs “inactive”; to `O=C(O)c1ccccc1NC(=O)c1ccccc1-c1ccccc1C(=O)O`, “inactive”.
To `O=C1CC(N2CCN(C(c3ccccc3)c3ccccc3)CC2)C(=O)N1` (stereo not drawn) belongs “inactive”; to `CC1CCCCC1NC(=O)CN1CCC(O)(c2ccc3c(c2)OCO3)CC1` (stereo not drawn), “inactive”; to `CC(C)Nc1nc(N(c2ccccc2)c2ccccc2)nc(-n2ccnc2)n1`, “inactive”.
As to `O=C(Nc1cccnc1)c1noc2c1CCCCC2`, the normalized B-score (activity score, 25-100; higher = stronger inhibition) result was “inactive”.
As for `COC(=O)CCSc1cc([N+](=O)[O-])cc2c1c(C1OCCS1)nn2-c1ccccc1` (stereo not drawn), the entry is “inactive”.
Take `CC(=O)c1cccc(NC(=O)N2CCCC2C(=O)NCCC(C)C)c1` (stereo not drawn): the normalized B-score (activity score, 25-100; higher = stronger inhibition) is 25 (active).
As for `CCOC(=O)c1cc(=O)c2ccc(OCc3ccccc3)cc2o1`, the entry is “inactive”.
Turning to `Cn1c(=O)n(C)c2cc(S(=O)(=O)N3CCCc4ccccc43)ccc21`, the normalized B-score (activity score, 25-100; higher = stronger inhibition) was 25 (active).
As for `COc1ccc(S(=O)(=O)N(CCCN2CCCC2=O)Cc2cc3c(C)ccc(C)c3[nH]c2=O)cc1`, the entry is “inactive”.
As for `COc1ccc(Cl)cc1NC(=O)CCS(=O)(=O)c1cc2c(cc1C)NC(=O)CO2`, the normalized B-score (activity score, 25-100; higher = stronger inhibition) was 100 (active).
Consider `CCOC(=O)Cc1csc(NC(=O)CSc2nnc(-c3cccnc3)n2Cc2ccco2)n1`, for which the normalized B-score (activity score, 25-100; higher = stronger inhibition) was 100 (active).
To `CN(c1ccc(C(=O)N2CCc3ccccc3C2)cc1)S(C)(=O)=O` belongs “inactive”.
As for `CCCc1ccc(OCC(=O)NNC(=S)NC(=O)c2ccco2)cc1`, the entry is “inactive”.
To `CC1CC(C)(C)n2c(O)c(N=NC(N)=S)c3cccc1c32` (stereo not drawn) belongs “inactive”.
Consider `COC(=O)c1ccccc1NC(=S)NC(=O)c1ccccc1F`, for which the normalized B-score (activity score, 25-100; higher = stronger inhibition) result was “inactive”.
As for `CCCc1cc(=S)n2c([nH]c3ccccc32)c1C#N`, the figure is 25 (active); as for `O=C(CCN1C(=O)c2ccccc2C1=O)C1=NN[C@@H]2C(=O)N(c3ccc(F)cc3)C(=O)[C@H]12`, “inactive”; as for `CCOCCCNC(=O)c1cn(CC(C)C)c(=O)c2c1c1ccccc1n2C`, “inactive”.
As for `CCC(=O)c1ccc(OCC(=O)Nc2ccc3nc(C)sc3c2)cc1`, the entry is “inactive”; as for `O=C(C1CCN(S(=O)(=O)c2ccc(Br)s2)CC1)N1CCN(c2ccccc2)CC1`, “inactive”.
As for `COC(C[C@@H]1O[C@@H]1C(=O)[C@H](C)OCc1ccccc1)OC`, the entry is “inactive”; as for `COc1ccc(NC(=O)c2ccccc2[N+](=O)[O-])cc1OC`, “inactive”.
On to `Cc1ccc(-n2c(SCC(=O)NCCC3=CCCCC3)nc3n[nH]c(C)c3c2=N)cc1Cl`, for which the normalized B-score (activity score, 25-100; higher = stronger inhibition) entry was “inactive”.
As for `COc1cccc(-c2nnc(NC(=O)c3ccc(S(=O)(=O)N(CC(C)C)CC(C)C)cc3)o2)c1`, the figure is 100 (active); as for `CCc1ccc(C2C(C#N)=C(N)N(N3CCOCC3)C3=C2C(=O)CC(C)(C)C3)s1` (stereo not drawn), “inactive”; as for `COc1cc2sc(C)nc2cc1C`, “inactive”.
To `CC1=CC2=NC(=O)/C(=C/c3coc4ccccc4c3=O)C(=N)N2O1` belongs “inactive”.
To `O=C(Nc1cc(-c2ccccc2)nn1-c1ccccc1F)c1ccc([N+](=O)[O-])cc1` belongs “inactive”.
As to `CN(C)CCCO/N=C(\c1ccccc1)c1ccncc1`, the normalized B-score (activity score, 25-100; higher = stronger inhibition) entry is “inactive”.
To `COc1cccc(CNS(=O)(=O)c2ccc3c(c2)CC(C)N3C(=O)C2CCC2)c1` (stereo not drawn) belongs 100 (active); to `NC(=O)c1ccc(Nc2ccc3c(c2)CCC3)c([N+](=O)[O-])c1`, “inactive”; to `CC(C)C[C@@H](COc1ccccc1)N1CCN(CC(C)C)CCC1=O`, “inactive”.
As for `O=C(Nc1ccccc1)Nc1nnc(COc2ccccc2F)s1`, the entry is “inactive”; as for `Cc1cc(C)c(-c2c(O)c3ccccc3n(C)c2=O)c(C)c1`, “inactive”; as for `O=C(Nc1ccccc1)c1ccccc1NC(=O)C(F)(F)F`, 100 (active).
To `Nc1nc(-c2ccccc2)cc(-c2ccccc2)n1` belongs “inactive”; to `CC1CCN(C(=O)c2cccc(S(=O)(=O)N3CCCc4ccccc43)c2)CC1`, “inactive”; to `CCN(C(=O)Cc1nc(N)n[nH]1)C1(C(=O)Nc2ccccc2)CCCCC1`, “inactive”.
Regarding `O=C(NCCc1ccccc1)c1ccc2c(c1)N(Cc1ccccc1)CCS2`, the normalized B-score (activity score, 25-100; higher = stronger inhibition) entry is “inactive”.
As for `CN1/C(=C\C(=O)c2oc3ccccc3c2N)C(C)(C)c2ccccc21`, the entry is “inactive”; as for `N#Cc1nc(COc2ccc(-c3ccccc3)cc2)oc1NCc1cccnc1`, 100 (active).
In the case of `O=C(N/N=C1\CCSC1)c1cc(Cl)ccc1O`, the normalized B-score (activity score, 25-100; higher = stronger inhibition) result was “inactive”.
As for `Cc1c(C(=O)OCC(=O)N2CCCC2=O)oc2ccccc12`, the entry is “inactive”; as for `O=C(NCCc1c[nH]c2ccc(Cl)cc12)c1ccc([N+](=O)[O-])cc1`, “inactive”; as for `COc1ccc(CN(C)C(=O)CC(c2ccccc2)c2ccccc2)cc1`, 25 (active).
On to `CC(=O)N1CCCc2cc(S(=O)(=O)N3CCCC(C(=O)N4CCN(c5cccc(Cl)c5)CC4)C3)ccc21` (stereo not drawn), for which the normalized B-score (activity score, 25-100; higher = stronger inhibition) is 100 (active).
For `COc1ccc(OC)c(C2C3=C(N=c4s/c(=C\c5cccc(O)c5)c(=O)n42)c2ccccc2CC3)c1` (stereo not drawn), the normalized B-score (activity score, 25-100; higher = stronger inhibition) entry is “inactive”.
To `C#CCOCCOCCOCCNc1nc(N2CCN(C(=O)CCCCCCCCCCNC(=O)Cn3cc(CCCCCN)nn3)CC2)nc(N2CCN(C(=O)CCCCCCCCCCNC(=O)[C@H](CO)n3cc(CCCSC)nn3)CC2)n1` belongs “inactive”; to `Cc1ccc(OCC(=O)Nc2ccc3oc(=O)ccc3c2)cc1C`, “inactive”; to `COC(=O)[C@@H]1CC(O)CN1C(=O)C12CC3CC(CC(C3)C1)C2` (stereo partly drawn), “inactive”.
As for `CSc1nc2ccc(S(=O)(=O)N3CCc4ccccc43)cc2s1`, the entry is “inactive”; as for `CC1CN(C(=O)c2ccc3c(c2)OCO3)OC(c2ccccc2)O1` (stereo not drawn), “inactive”.
To `CC(C)NS(=O)(=O)c1ccc(NC(=O)C2CCCCC2)cc1` belongs “inactive”; to `S=C(NCc1ccc(Cl)cc1)NC12CC3CC(CC(C3)C1)C2`, 100 (active).
For `C#CCOCCOCCOCCNc1nc(N2CCN(C(=O)CCCCCCCCCCNC(=O)[C@H](CCCCN)n3cc(C)nn3)CC2)nc(N2CCN(C(=O)CCCCCCCCCCNC(=O)[C@H](CO)n3cc(CCCSC)nn3)CC2)n1`, the normalized B-score (activity score, 25-100; higher = stronger inhibition) is 100 (active).
As for `COc1ccc(CCNC(=O)c2ccccc2OCc2ccccc2)cc1`, the entry is “inactive”.
To `COCCCNC(=O)C1CCN(c2ccc(N3CCOCC3)nn2)CC1` belongs “inactive”; to `CSc1ccccc1OCc1cc(C(=O)N2C[C@H]3CC[C@H]2C3)no1`, “inactive”.
As for `CCc1ccc[n+](-c2nc([O-])sc2C=O)c1`, the entry is “inactive”; as for `CCN1CCCC1CNC(=O)Cn1cnc2ccc(S(=O)(=O)N3CCC(C)CC3)cc2c1=O` (stereo not drawn), 25 (active); as for `CCN(CC)C(=O)CSC(Nc1cccc(F)c1)=C(C#N)C#N`, “inactive”.
For the compound `O=C(Nc1ccnn1C1CCN(C/C=C/c2ccc(F)cc2)CC1)C1CCCC1`, the normalized B-score (activity score, 25-100; higher = stronger inhibition) result was “inactive”.
To `C=CCn1c(SCC(=O)NCc2ccccc2)nnc1-c1cc(Br)ccc1O` belongs “inactive”; to `O=C(C1CCCO1)N1CCN(S(=O)(=O)c2ccc(Br)cc2)CC1` (stereo not drawn), “inactive”; to `CC(Cc1cccs1)NC(=O)c1cccc(Cl)c1` (stereo not drawn), “inactive”.
As for `CC(OC(=O)c1ccc(-n2cnnn2)cc1)C(=O)NCc1ccccc1` (stereo not drawn), the entry is “inactive”; as for `COc1ccc(OCCCn2cccc2/C=C2/C(=N)N3OC(C)=CC3=NC2=O)cc1`, 25 (active); as for `Cc1cc(C)cc(N(CC(=O)NC2CCCC2)C(=O)CCC(=O)Nc2cc(C)on2)c1`, “inactive”.
To `CC(C(=O)NC1CCS(=O)(=O)C1)N1C(=O)/C(=C/c2ccc(Cl)cc2)SC1=S` (stereo not drawn) belongs “inactive”; to `O=C(CN1C(=O)C2C3C=CC(C3)C2C1=O)Nc1nc(-c2ccccn2)cs1` (stereo not drawn), “inactive”.
As for `COCCCN1C(=O)c2ccc(C(=O)OCC(=O)NCc3ccccc3OC)cc2C1=O`, the normalized B-score (activity score, 25-100; higher = stronger inhibition) result was “inactive”.
As for `O=C(C1CCN(Cc2ccc(Cl)cc2)CC1)N1CCN(Cc2ccc3c(c2)OCO3)CC1`, the entry is “inactive”; as for `CCOC(=O)CSc1nccc(N(C)C)c1C#N`, “inactive”; as for `O=C(CSc1nc(-c2ccccc2)cs1)Nc1cccc([N+](=O)[O-])c1`, 100 (active).
As for `CCN1CCN(C(=O)C2CCN(S(=O)(=O)c3cc(Cl)ccc3Cl)CC2)CC1`, the entry is “inactive”.
Regarding `Cc1ccc2cc(C)c(N3CCN(c4ccc(F)cc4)CC3)nc2c1`, the normalized B-score (activity score, 25-100; higher = stronger inhibition) result is “inactive”.
Take `CS(=O)(=O)N(CC(=O)N1CCN(c2ccc(F)cc2)CC1)C1CCCCC1`: the normalized B-score (activity score, 25-100; higher = stronger inhibition) entry was “inactive”.
As to `Cc1ccc(-c2nn(-c3ccc(F)cc3)cc2C(=O)NCC(c2cccs2)N2CCOCC2)cc1` (stereo not drawn), the normalized B-score (activity score, 25-100; higher = stronger inhibition) entry is “inactive”.
As for `O=C(O)C1=NN(c2c(F)c(F)cc(F)c2F)C(=O)CC1`, the entry is “inactive”; as for `Cc1cccc(-n2c(SCC(N)=O)nc3c(c2=O)C2(CCCCC2)Cc2ccccc2-3)c1`, 100 (active); as for `CSc1ncc(Sc2ccccc2)c(C(=O)O)n1`, “inactive”.
As for `O=C(NCCCn1ccnc1)C1CCCN(S(=O)(=O)c2cc(Cl)ccc2Cl)C1` (stereo not drawn), the entry is “inactive”.
As for `NS(=O)(=O)c1ccc(CCNC(=O)c2ccc(Cl)cc2[N+](=O)[O-])cc1`, the entry is “inactive”; as for `CCC1SC2=NCCN2C1(O)c1ccc(Cl)cc1` (stereo not drawn), “inactive”.
For the compound `CC(c1ccccn1)N(CCN(C)C)C(=S)Nc1ccccc1F` (stereo not drawn), the normalized B-score (activity score, 25-100; higher = stronger inhibition) entry is “inactive”.
For the compound `O=C(COC(=O)c1ncc(Cl)c(Cl)c1Cl)NNC(=O)c1ccccc1`, the normalized B-score (activity score, 25-100; higher = stronger inhibition) result is “inactive”.
As for `CCOc1ccc(S(=O)(=O)N2CCCC(C(=O)N3CCC(C(N)=O)CC3)C2)cc1Cl` (stereo not drawn), the normalized B-score (activity score, 25-100; higher = stronger inhibition) result was “inactive”.
As for `COc1ccc(-c2nc(SCC(=O)N3CCCC3)n[nH]2)cc1`, the entry is “inactive”; as for `Cc1ccc(S(=O)(=O)N2[C@@H](c3cccc(Cl)c3)C(C(=O)O)=CC[C@H]2c2ccc(Cl)c(Cl)c2)cc1`, 100 (active).
Consider `COc1ccc(C(=O)CCC(=O)Nc2ccc(Cl)cc2)cc1`, for which the normalized B-score (activity score, 25-100; higher = stronger inhibition) entry was “inactive”.
As for `Cc1cc(NC(=O)[C@H](C)NC(=O)c2ccco2)ccc1Br`, the entry is “inactive”; as for `COc1ccc(/C(C)=N\NC(=O)c2ccc(-c3ccccc3)cc2)c(F)c1`, “inactive”; as for `Cc1nn(CC(=O)Nc2ccc(F)cc2)c(=O)c2ccccc12`, “inactive”.
As for `Cc1ccc2c(c1)N(S(=O)(=O)c1cc(-c3cc(C)no3)ccc1C)CCO2`, the figure is 25 (active).
